Measurements taken from PubChem BioAssay (NCI).
The panel holds about 83,000 compounds, 20% with a hit somewhere; the sample as a whole holds those more often.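 Percent growth is the endpoint: 0 to 100 indicates growth inhibition (40 means 60% inhibition), 0 means no net growth, and negative values indicate cell death.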 A number with no mark means an inactive call. Calls of active or inactive are those of the source. The calls were made as follows: active = growth percent below 10; inactive = the rest.

Assays:
Assay in all cases: NCI-60 one-dose screen, 48 h (100 = growth as untreated, 0 = no growth, -100 = all killed)
Settings in all cases: 10 µM
[1] = system: SR leukemia
[2] = system: RPMI-8226 leukemia
[3] = system: OVCAR-8 ovarian
[4] = system: OVCAR-5 ovarian
[5] = system: OVCAR-4 ovarian
[6] = system: SK-OV-3 ovarian
[7] = system: IGROV1 ovarian
[8] = system: OVCAR-3 ovarian
[9] = system: HS 578T breast
[10] = system: NCI/ADR-RES ovarian
[11] = system: T-47D breast
[12] = system: BT-549 breast
[13] = system: MDA-MB-435 melanoma
[14] = system: SW-620 colon
[15] = system: MCF7 breast
[16] = system: HCT-116 colon
[17] = system: HCC-2998 colon
[18] = system: KM12 colon
[19] = system: MDA-MB-468 breast

| Structure (SMILES) | growth [1] | growth [2] | growth [3] | growth [4] | growth [5] | growth [6] | growth [7] | growth [8] | growth [9] | growth [10] | growth [11] | growth [12] | growth [13] | growth [14] | growth [15] | growth [16] | growth [17] | growth [18] | growth [19] |
| --- | --- | --- | --- | --- | --- | --- | --- | --- | --- | --- | --- | --- | --- | --- | --- | --- | --- | --- | --- |
| O=C(NO)c1ccc(CNc2nc(-c3ccccc3)c3ccccc3n2)cc1 | 15.7% | 11.3% | 6.42% (active) | -22.4% (active) | 32.9% | -39.1% (active) | -46.3% (active) | -11.3% (active) | 2.21% (active) | -44.5% (active) | -13.1% (active) | 18.1% | 4.16% (active) | -58.2% (active) | 7.92% (active) | 4% (active) | -63.9% (active) | 11.6% | -0.98% (active) |
| CN(C)c1ccc(/C=C/c2nc3ccccc3c(=O)n2CC(=O)Nc2ccccc2)cc1 | 75.5% | 64.3% | 25.9% | 89.1% | 35.5% | 92% | 76.2% | 26.4% | 44.7% | 30.4% | 49.3% | -1.24% (active) | 60.2% | 57.8% | 26% | 31.1% | 58.2% | 75.7% | -4.96% (active) |
| COc1cccc(-c2ccnc(/N=C(\N)Nc3ccc(S(=O)(=O)Nc4nc(C)cc(C)n4)cc3)n2)c1 | 100% | 90.1% | 102% | 107% | 96% | 84% | 83.4% | 99.3% | 86.4% | 103% | 88.4% | 111% | 109% | 105% |  | 103% | 114% | 98% | 115% |
| Cc1ccc(CNC(=O)Cc2ccc3c(c2)CN(C2CCC(=O)NC2=O)C3=O)cc1 (stereo unspecified) | 38.7% | 30.3% | 1.57% (active) | 29.5% | 0.757% (active) | 18.4% | 2.34% (active) | 6.03% (active) | -15.4% (active) | -8.37% (active) | -4% (active) | -46.4% (active) | 13.7% | 4.15% (active) | 15.1% | 65.2% | -23.5% (active) | 1.17% (active) | -50.8% (active) |
| N#Cc1ccc(-c2nn(-c3ccc(C(=O)O)cc3)cc2CNc2ccc(Cl)cc2)cc1 | 82.8% | 66.4% | 74.4% | 111% | 85.2% | 123% | 91.5% | 70.3% | 88.6% | 67.7% | 74.3% | 62.6% | 89.7% | 87.2% | 70.8% | 53.8% | 89.4% | 67% | 116% |
| COc1ccc(-c2c(N)c(=O)n(C)c3ccccc23)cc1 | 36.3% | 25.1% | 73.9% | 76.7% | 56.5% | 100% | 46.5% | 51.5% | 66.9% | 58.5% | 57.2% | 43% | 59.2% |  | 24.8% | 37.5% | 81.5% | 64.5% | 50.1% |
| O=C(NO)c1ccc(Cn2ccc3c(NCc4ccccc4)ncnc32)cc1 | 12.7% | 17.2% | -37.8% (active) | -8.63% (active) | 36% | -30.5% (active) | -40.1% (active) | 8.99% (active) | -0.0703% (active) | -32.1% (active) | -16.8% (active) | -22% (active) | -26.5% (active) |  | 9.85% (active) | -7.75% (active) | -3.05% (active) | 11.9% | -18.6% (active) |
| Clc1ccc2c(N/N=C/c3c[nH]c4ccc(Br)cc34)ccnc2c1 | -45.6% (active) | -42.1% (active) | -64.6% (active) | -66.5% (active) | -78.6% (active) | -84.7% (active) | -41.2% (active) | -82.8% (active) | -58.5% (active) | -77.5% (active) | -54.6% (active) | -79.5% (active) | -77.3% (active) |  | -56.8% (active) | -10.3% (active) | -92.5% (active) | -81.7% (active) |  |
| Cc1ccc(-c2nc(Nc3ccccc3C(=O)O)c3ccccc3n2)cc1 | 18.6% | 17.1% | 30.5% | 65.9% | 21.8% | 31.3% | 31.1% | 6.01% (active) | -9.53% (active) | 5.16% (active) | 10.7% | -23.5% (active) | 23.4% |  | 7.7% (active) | 6.7% (active) | 5.44% (active) | 8.37% (active) | -26.9% (active) |
| NS(=O)(=O)c1ccc(NC(=O)CSc2ccc(-c3ccc(Cl)cc3)nn2)c(Br)c1 | 66.4% | 72.5% | 3.04% (active) | 73.3% | 29.8% | 60.2% | 63.4% | 7.69% (active) | 4.72% (active) | 70% | 41.6% | 26.8% | 84.8% | 82.8% | 26.8% | 26.6% | 58.2% | 64.6% | -3.52% (active) |
| Nc1nc2c(F)c(F)c(F)c(F)c2s1 | 86.5% | 108% | 99.7% | 104% | 104% | 99.5% | 101% | 104% | 100% | 104% | 91.3% | 105% | 101% |  | 93.7% | 113% | 116% | 99.9% | 97.9% |
| Oc1ccc(/C=C2\CCCc3cc4ccc(O)cc4[o+]c32)c(O)c1 | 15.3% | 50.6% | -56.9% (active) | 122% | 42.9% | 86.3% | 21.4% | -45.1% (active) | 52.3% | -24.7% (active) | 18.3% | 23.3% | -40.7% (active) |  | 10.8% | 15.7% | 31% | 6.02% (active) | -13.8% (active) |
| COc1cc(-c2nc3cc(Cl)c(Cl)cc3[nH]2)ccc1OCc1nnc(-c2ccc(Br)cc2)o1 | -34.4% (active) | -23.2% (active) | 15.7% | 39.6% | -92.2% (active) | -11.1% (active) | 42% | -47.6% (active) | -22.5% (active) | 22% | -38.4% (active) | -73.4% (active) | -18.7% (active) | 21.6% |  | 2.89% (active) | 69.2% | 46.1% | -10.9% (active) |
| O=C(N/C(=C1/OCCN1Cc1ccccc1)[P+](c1ccccc1)(c1ccccc1)c1ccccc1)c1ccccc1 | 8.3% (active) | 0.374% (active) | 16.5% | 67.3% | 21.2% | 23% | 2.86% (active) | -7.02% (active) | -2.64% (active) | 97.8% | 11.2% | -16.4% (active) | 18.5% | 12.5% |  | 2.1% (active) | -10.8% (active) | -1.17% (active) | -30% (active) |
| O=C(N=Nc1c(O)[nH]c2ccc(Br)cc12)c1ccc2nc(-c3ccccc3)[nH]c2c1 | -5.76% (active) | -4.88% (active) | -94.5% (active) | -5.18% (active) | -92.1% (active) | -54.9% (active) | -39% (active) | -69.7% (active) | -25.9% (active) | 76.7% | -67.4% (active) | -71% (active) | -88.9% (active) |  | -53.4% (active) | -28.3% (active) | -78% (active) | 2.92% (active) | -85.8% (active) |
| COc1cc(/C=C/C(=O)c2ccc(S(=O)(=O)NCCNc3nc(Nc4ccc(F)cc4)nc(N(C)C)n3)cc2)cc(OC)c1OC | 3.14% (active) | 7.35% (active) | -65% (active) | -23.4% (active) | 22.8% | 109% | -48.9% (active) | -88.1% (active) | 67.3% | 46.6% | 26.2% | -9.95% (active) | -24.8% (active) | 1.12% (active) |  | -69.6% (active) | -99% (active) | -81.1% (active) | -50.5% (active) |
| C#CCNC(=O)CCC(=O)OC[C@]12CC[C@@H](C(=C)C)[C@@H]1C1CC[C@@H]3[C@@]4(C)CCCNC(C)(C)[C@@H]4CC[C@@]3(C)[C@]1(C)CC2 (stereo partly specified) | -7.1% (active) | -6.58% (active) | -59.9% (active) | 47.3% | 30.3% | 26.9% | -3.31% (active) | -71% (active) | 14.4% | -75.1% (active) | 10.9% | 11% | -32.2% (active) | -92.3% (active) | -65.7% (active) | -60.3% (active) | -99.1% (active) | 6.5% (active) | -94.9% (active) |
